# Shiga toxin inh: blocks Shiga toxin action in Vero cells | Vero cells, Shiga toxin protein synthesis inhibition reporter | inhibition, % at 38.7 µM | 9.2% of 290,000 active; in the data active = inhibition mostly above about 28%, no sharp cut-off; inactive = mostly below about 43%; note: 0% is about no effect
# Pf growth 48h: inhibits P. falciparum growth in the first generation, 48 h. P. falciparum luciferase growth in erythrocytes, 48 h. Potency, µM (series often up to 28.7 µM), without a hit: at the highest dose activity change, negative = inhibition, actives largely listed as inhibitors. 5.9% of 310,000 active. AID 504832; note: potency is the fitted concentration of half-maximal effect; % is set by controls: 0 for no effect and ±100 for the full control effect
#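 Parasite viability was followed by luminescence of a genomically integrated firefly luciferase. Cultures held 0.1% parasitemia at 2% hematocrit (final), incubated under 5% CO2 at 37 C.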
# SARS PLP yeast: inhibitors of SARS-CoV papain-like protease in yeast; S. cerevisiae expressing SARS-CoV PLpro, growth rescue; Potency, µM (series often up to 32.9 µM), inactives show top-dose activity, positive = growth rescue, actives largely listed as activators; 0.19% of 330,000 active; calls by dose curve; note: potency is the fitted concentration of half-maximal effect; 0% is about no effect; nearly all actives have a fitted effect of over 55% in size
# NS1 inh: influenza NS1 inhibition. Potency, µM (series often up to 46.1 µM), without a hit: at the top dose activity, positive = more growth. 0.4% of 270,000 active; calls by dose curve; note: potency is the fitted concentration of half-maximal effect; actives are rising curves; nearly all actives have a fitted effect of over 50% in size
#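 OD600 was taken as the measure of yeast growth restored by compound in an NS1-expressing S. cerevisiae strain. Cells had been washed out of glucose medium and diluted 1:100 into galactose -URA medium, pH 6.0.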
# CHX counter: affects cycloheximide protein synthesis inhibition readout, counter-screen; max response, %; 12% of 300,000 active; cell reporter, cycloheximide protein synthesis inhibition counterscreen; AID 2314; in the data active = max response mostly above about 13%, no sharp cut-off; inactive = mostly below about 14%; note: read at 38.3 µM for the half of the compounds with a filed dose; 0% is about no effect
# Pf growth 96h: P. falciparum growth inhibition at 96 hours | Potency, µM (titrated, usually from 28.7 µM), without a hit: at the top dose activity change, negative = inhibition, actives largely listed as inhibitors | P. falciparum luciferase reporter growth, 96 h | 6.9% of 320,000 active; note: potency is the fitted concentration of half-maximal effect; % is set by controls: 0 for no effect and ±100 for the full control effect
#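 Two parasite generations (96 h, 37 C, 5% CO2) of compound exposure in infected erythrocytes (0.05% parasitemia, 2% hematocrit). Luciferase-reporter P. falciparum; decreased luminescence indicates inhibited growth, aimed at apicoplast-acting delayed death.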
# * = called active by the depositor; ? = inconclusive; . = not tested or not shown; + = active, no number; ! = repeats disagree. Most compounds without a hit are left out; they make up all but 21% or so of the library. Unless noted, calls come from the whole dose curve; as a rule, active = well fitted inhibition curve with a large enough effect; inconclusive = small, poorly fitted or top-dose-only effect, or another doubt; inactive = no such curve, though single readings can be large or run the other way.
SMILES,Shiga toxin inh,Pf growth 48h,SARS PLP yeast,NS1 inh,CHX counter,Pf growth 96h
CC1=C(C(=O)Nc2cccc(C(=O)NC3CCCCC3C)c2)SCCO1 (stereo unspecified),-5,-11%,21%,-6%,-8,9.3µM*
CCc1ccc(C(C)NC(=O)c2ncn[nH]2)cc1 (stereo unspecified),2,12%,1%,7%,-3,-13%
CN(Cc1ccccc1)C(=O)c1cc(-c2ccc(Br)cc2)on1,69*,15%,-18%,-10%,21*,?
O=C(CCN1C(=O)S/C(=C\c2ccccc2)C1=O)NCCCn1ccnc1,-4,-7%,27%,-10%,17,-12%
CC1CCN(C(=O)c2cc(Cl)ccc2NC(=O)c2ccco2)CC1,-5,6%,0%,3%,-3,2.3µM*
O=C1C(Cc2ccccc2)Nc2ncnc(N3CCN(c4ccccc4)CC3)c2N1Cc1ccc(Br)cc1 (stereo unspecified),.,.,-2%,.,.,.
O=C(Nc1cc(Oc2ccc(Cl)cc2)cc([N+](=O)[O-])c1)c1ccco1,74*,?,-37%,-17%,47*,95%
Cc1nccn1CCC(=O)Nc1ccc(Cl)cc1,-14,5%,0%,.,-5,4%
Cc1nc2c(ccc3nc(NC(=O)Cc4ccccc4)sc32)s1,36*,1%,-37%,23%,36*,-16%
CC(=O)c1nc(-c2ccccc2)sc1C,77*,30%,1%,.,26,?
CC(=O)Nc1ccc(NC(=O)C(C)OC(=O)C2CCN(S(=O)(=O)c3ccc4c(c3)OCCO4)CC2)cc1 (stereo unspecified),.,?,0%,.,.,1%
CS(=O)(=O)c1ccccc1C(=O)Nc1ccc(-c2nc3ccccc3o2)cc1,65*,-3%,-9%,-12%,31*,?
CN(C)CCCNC(=S)NCC(c1ccc(Cl)cc1Cl)c1c[nH]c2ccccc12 (stereo unspecified),-13,?,-3%,17%,-3,2.1µM*
S=C1NC2(CCS1)Oc1ccccc1C1CC(c3ccccc3)=NN12 (stereo unspecified),70*,?,0%,2%,33*,?
COc1ccc(-c2nn(-c3ccccc3)cc2/C=C/C(=O)OCC(=O)Nc2ccccc2C#N)cc1,7,3%,-1%,11%,-3,2%
O=C(N/N=C/c1c[nH]c2ccccc12)c1sc2ccccc2c1Cl,19*,54%,-36%,-16%,25*,-27%
O=C(CSc1nnc(NC(=O)c2ccco2)s1)NC1CCCC1,1,?,-6%,0%,1,?
CC(NC(=O)Nc1ccc(Br)cc1)C(C)(C)C (stereo unspecified),80*,?,-2%,-42%,27*,?
O=C(NC(=S)NCc1nc2ccccc2[nH]1)c1ccc(F)cc1,37,52%,-1%,.,28*,131%
CCn1cc(Cl)c(C(=O)Nc2ccc3c(c2)OCCO3)n1,168*,246%,-3%,.,44*,14%
CNC(=O)c1c(NC(=O)C2=COCCO2)sc2c1CCCC2,34,11%,-12%,-55%,24,13µM*
CN(C(=O)COC(=O)c1cc(S(=O)(=O)N2CCOCC2)ccc1F)C1CCS(=O)(=O)C1 (stereo unspecified),.,-12%,-1%,.,.,3%
CC(NC(=O)C1CCCN1S(=O)(=O)c1ccccc1)c1ccccc1 (stereo unspecified),-5,-4%,13%,-3%,3,2%
CCN(CC(=O)Nc1ccc(NC(C)=O)cc1)C(=O)CN1C(=O)C2CCCCC2C1=O (stereo unspecified),.,-10%,2%,.,.,?
CCN(CC)S(=O)(=O)c1cccc(NC(=O)c2ccc(Sc3nncn3C)c([N+](=O)[O-])c2)c1,20,?,1%,.,-1,?
N#Cc1ccc(C(=O)OCC(=O)NC2CCCC2)cc1,-7,28%,0%,0%,9,23%
O=C(COC(=O)c1ccccn1)Nc1nc(-c2ccccc2)cs1,81*,74%,-8%,-77%,42*,?
O=C(COC(=O)COc1cccc(Br)c1)Nc1c(Cl)cccc1Cl,-2,-10%,-13%,-9%,-5,-3%
O=C(CSc1nnc(-c2cccs2)o1)OC1CCCCC1,1,2%,-2%,-51%,-3,.
CSCC[C@H](N)C(=O)NCC1CCC(C(=O)Nc2ccc3c(c2)OCO3)CC1 (stereo partly specified),-4,0%,-19%,-5%,-2,?

# Screens deposited in PubChem by National Center for Advancing Translational Sciences (NCATS).
